Only some compounds are listed: those with a hit (about 19% of all), similar ones and a draw of the others.
IL1B secr inh: inhibitors of inflammasome signaling (IL-1 beta secretion) | activity change, % at 57.5 µM | THP-1 LPS/ATP IL-1B secretion, AlphaLISA, 16 h; active compounds read low | 360,000 compounds, 4.7% hits; in the data active = activity change below about -50%; inconclusive = mostly about -30% to -49%
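Secreted IL-1B measured by AlphaLISA bead assay after 16 h compound exposure of THP-1 cells; compounds (final up to 57.5 uM) added 1 h before LPS (250 ng/mL) and ATP (1.25 mM) stimulation; lower signal means less secretion.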
TDP1 cell CPT: DT40-hTDP1 cell growth loss with CPT | chicken DT40 Tdp1-/-;hTDP1 cells + 20 nM CPT, ATP luminescence, 48 h | Potency, µM (highest dose often 46.2 µM), for the others: at the highest dose activity change, negative = growth inhibition, actives largely listed as inhibitors | 420,000 compounds, 12% hits; also: potency is read from the fitted curve at half-maximal effect; nearly all actives have a fitted effect of over 55% in size
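Chicken DT40 Tdp1-/- cells complemented with human TDP1, 400 cells/well, exposed to compounds plus 20 nM camptothecin for at least 48 h at 37 C; viability read as ATP content by CellTiter-Glo luminescence.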
TDP1 inh: TDP1 (human) enzyme inhibition. Q9NUW8. recombinant TDP1, AlphaScreen DNA substrate cleavage. Potency, µM (highest dose often 130 µM), without a hit: top-dose activity change, negative = inhibition, hits mostly inhibitors. 350,000 compounds, 0.28% hits. AID 485290; also: potency is read from the fitted curve at half-maximal effect; nearly all actives have a fitted effect of over 40% in size
Target sequence (Q9NUW8 whole entry, looked up): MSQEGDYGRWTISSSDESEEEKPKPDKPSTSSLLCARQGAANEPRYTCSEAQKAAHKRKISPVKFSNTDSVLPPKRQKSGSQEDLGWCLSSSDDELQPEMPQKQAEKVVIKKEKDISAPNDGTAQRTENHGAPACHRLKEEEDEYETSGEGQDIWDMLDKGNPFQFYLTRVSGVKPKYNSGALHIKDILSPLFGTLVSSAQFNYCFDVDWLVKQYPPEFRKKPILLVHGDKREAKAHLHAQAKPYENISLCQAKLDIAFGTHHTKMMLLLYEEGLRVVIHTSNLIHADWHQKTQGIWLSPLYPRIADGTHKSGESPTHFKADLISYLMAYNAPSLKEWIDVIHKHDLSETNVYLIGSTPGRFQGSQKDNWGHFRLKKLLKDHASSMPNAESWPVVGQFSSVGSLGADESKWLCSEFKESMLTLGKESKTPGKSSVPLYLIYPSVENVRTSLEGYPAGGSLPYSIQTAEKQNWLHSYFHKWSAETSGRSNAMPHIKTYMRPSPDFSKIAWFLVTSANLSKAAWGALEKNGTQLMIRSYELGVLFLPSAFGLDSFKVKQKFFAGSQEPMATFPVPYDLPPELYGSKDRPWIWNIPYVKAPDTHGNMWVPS
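Compounds were preincubated with Tdp1 (1 nM final) for 15 min at room temperature before substrate (15 nM final) started a 5 min reaction; beads (10 ug/ml final) were then added for 10 min before AlphaScreen detection.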
Giardia killer: Giardia lamblia killing | Giardia lamblia trophozoite viability | activity change, % at 7.66 µM, hits read low | 340,000 compounds, 0.15% hits | AID 540267; in the data active = activity change below about -80%; inconclusive = between about -30% and that limit;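 also: parasites exposed to compound for two days anaerobically before the ATP read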
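Compounds were tested on trophozoites seeded at 100 cells/well and held 48 hrs at 37 deg C anaerobically. An ATP-based luminescent kit measured the remaining live cells.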
ELG1 repair inh: inhibitors of ELG1-dependent DNA repair in HEK293T cells; AID 504467; Potency, µM (top dose mostly 46.1 µM), inactives show at the top dose activity change, negative = inhibition, actives largely listed as inhibitors; HEK293T ELG1-luciferase reporter, luminescence, 16 h; DNA damage induced by 5-fluorouridine; 330,000 compounds, 2.3% hits; also: potency is read from the fitted curve at half-maximal effect; nearly all actives have a fitted effect of over 55% in size
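Cells (2,000 per well) received 5-fluorouridine plus test compound or DMSO and were incubated 16 hr at 37 °C, 5% CO2. Luciferase activity was read by luminescence 30 min after ONE-Glo addition; signal suppression marked inhibition of damage-induced ELG1 function.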
DT40 TDP1 no CPT: qHTS for Inhibitors of human tyrosyl-DNA phosphodiesterase 1 (TDP1): qHTS in cells in absence of CPT. Potency, µM (doses to about 46.2 µM), without a hit: top-dose activity change, negative = growth inhibition, usual class: inhibitors. DT40 Tdp1-/- hTDP1 cells, no CPT, ATP luminescence, 48 h. 420,000 compounds, 15% hits. AID 686978, 2013; also: potency is read from the fitted curve at half-maximal effect; nearly all actives have a fitted effect of over 55% in size
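Stably hTDP1-transfected Tdp1-null chicken DT40 cells were treated with library compounds minus camptothecin and grown for at least 48 hr at 37 °C, after which cellular ATP was quantified by luminescence.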
Starred values were filed as active, the others as inactive; i = inactive; ? = inconclusive; . = no result shown; [ ] = another dose, or the depositor's remark. Unless noted, calls follow the shape of the dose curve; as a rule, active = well fitted curve in the direction sought with a large enough effect; inconclusive = small, poorly fitted or top-dose-only effect, or another doubt; inactive = no such curve, though single readings can be large; an effect the other way counts as inactive or inconclusive. % is scaled to controls: 0 for no effect and ±100 for the full control effect.

SMILES	IL1B secr inh	TDP1 cell CPT	TDP1 inh	Giardia killer	ELG1 repair inh	DT40 TDP1 no CPT
Cc1cccc(Sc2nc(-c3ccccc3)ncc2C(=O)O)c1	34	-6%	2%	8	?	?
C=CCOC(=O)Cn1cnc2c(sc3nc(C)cc(C)c32)c1=O	-71*	5%	.	-12	3%	-17%
O=[N+]([O-])c1ccc(Sc2ccc(Cl)c(Cl)c2)nc1	-58*	?	7%	-7	15%	-29%
CCCc1nnc(SCC(=O)N2CCCCC2C)n1CCOC (centres undefined)	-13	-14%	6%	-1	9%	?
COc1ccc(C2=C(Nc3ccc(Br)c(C)c3)c3ccccc3C2=O)cc1	.	7.3µM*	12%	.	.	12µM*
Cc1cc2ccccn2c1C(=O)c1ccc(C#N)cc1	-28	?	.	-10	-15%	23µM*
O=C(CSc1ccc(-c2nc3ccccc3[nH]2)cn1)Nc1ccc2c(c1)OCCO2	4	-27%	-8%	-13	?	-24%
O=C1c2ccc([N+](=O)[O-])cc2S(=O)(=O)N1Cc1ccccc1	-94*	15%	.	12	11%	1%
CCCCSCCCNC(=O)c1cc(-c2cccnc2)nc2ccc(S(=O)(=O)N3CCC(C)CC3)cc12	.	3%	2%	.	.	-17%
CC(C)(C)n1cnc2cc(NCc3cccs3)ccc21	-59*	?	8%	-6	?	-17%
Cc1cc(NC(=O)CCC(=O)N(Cc2ccccc2)C2(C(=O)NC3CCCCC3)CCCC2)no1	-7	?	4%	-7	-2%	?
CCOc1ccc(NC(=O)C2(c3cccs3)CCOCC2)cc1	.	-27%	3%	.	.	?
CC1(C(=O)O)CCN1C(=O)c1cccc(OC(F)(F)F)c1 (centres undefined)	13	4%	.	.	.	-1%
CCC1CN(C(=O)N2CCC(C(=O)NCCCc3ccccc3)CC2)c2cc(C)ccc2O1 (centres undefined)	.	?	5%	.	.	13µM*
C[C@]12C=CC(=O)C=C1CCC1C2C(O)C[C@]2(C)C1CC[C@]2(O)C(=O)CO (some centres undefined)	.	.	5%	.	.	.
COc1ccccc1-c1oc2ccccc2c(=O)c1OC	.	6.7µM*	-9%[56.1 µM]	.	.	?
COc1ccc(C(=O)Nc2nnc(C3=COCCO3)o2)cc1	11	-26%	8%	-11	4%	-11%
CN(C1=C(NC(=O)c2ccc(Cl)cc2)C(=O)c2ccccc2C1=O)c1ccccc1	-74*	5.8µM*	-3%	-6	?	10µM*
C=CCn1c(=N)n(CC(=O)c2ccc(Br)cc2)c2ccccc21	-83*	?	.	44	-4%	?
Cc1cccc(OCC(=O)Nc2ccc3c(c2)C(=O)NC3=O)c1	-17	-7%	-2%	-10	3%	?
CC(=O)c1ccc(OCCCC(=O)Nc2nnc(C3CC3)s2)cc1	23	1%	-3%	-10	8%	-1%
COc1cc(OC)cc(N2C(=O)CC(N3CCC(C(=O)N4CCCCC4)CC3)C2=O)c1 (centres undefined)	i	-13%	.	32	20%	-5%
O=C(Nc1nnc(SCc2ccc(F)cc2)s1)c1ccccn1	0	2.6µM*	8%	5	?	5.2µM*
CCN(CC)C1CCN(C(=O)c2cnn(-c3ncc4c(n3)-c3ccccc3CCC4)c2COC)C1 (centres undefined)	.	24%[9.04 µM]	.	.	.	-8%
O=C(CNC(=O)c1ccccc1F)OCc1cc(=O)n2nc(C3CC3)sc2n1	.	-22%	7%	.	.	0%
SMILES	IL1B secr inh	TDP1 cell CPT	TDP1 inh	Giardia killer	ELG1 repair inh	DT40 TDP1 no CPT
Oc1cc2c(cc1CN1CCN(c3cccc(C(F)(F)F)c3)CC1)CCC2	8	-26%	4%	-4	0%	-10%
CC(C)n1c(N2CCN(C(=O)N3CCCCC3)CC2)nc2ccccc21	13	13µM*	0%	7	-13%	?
COc1ccc(CCNC(=O)C2CCN(C(=O)c3ccccc3C)CC2)cc1	15	?	.	2	-9%	18µM*
COc1ccccc1NC(=O)C1=C(C)Nc2nc(SC)nn2C1c1ccccc1Cl (centres undefined)	.	-28%	0%	.	.	?
Cc1ccccc1C(=O)Nc1cccc(C(=O)OCc2cc(=O)n3ccsc3n2)c1	.	-22%	4%	.	.	-28%
COc1cc(-c2ccc(NC(=O)CN3CCC(C)CC3)c(OC)c2)ccc1NC(=O)CN1CCC(C)CC1	-1	23µM*	2%	-24	14%	18µM*
NC(=O)c1cc(-c2csc(-c3cccnc3)n2)ccc1O	?	-23%	6%	-11	?	13µM*
CCOC(=O)CN=C1CC(C)(C)CC2=C1Sc1ncnc(N(C)C)c1N2	28	13µM*	6%	-5	?	23µM*
O=C(NCCCN1CCCC1=O)c1c(O)nc2ccccn2c1=O	13	-17%	2%	2	24%	-6%
CC(=O)Nc1ccc2nc(-c3ccccn3)[nH]c2c1	-6	-23%	0%	-22	?	1%
Cc1cc(C)cc(CN2CCC(Oc3ccc(C(=O)N4CCCC4)cc3)CC2)c1	?	21µM*	.	11	9%	23µM*
Cc1ccc(N(C)S(=O)(=O)c2cccc(C(=O)OCC(=O)c3c(N)n(C)c(=O)n(C)c3=O)c2)cc1	51	?	-1%	-12	16µM*	18µM*
CCOC(=O)c1cnc2c(C)c(C)ccc2c1Nc1ccc(S(=O)(=O)Nc2ncccn2)cc1	-93*	3%	1%	9	?	-4%
O=S(=O)(Nc1cccc(-c2ccc(N3CCOCC3)nn2)c1)c1ccc(F)c(C(F)(F)F)c1	.	?	3%	.	.	?
CCCN1CCC(=O)N([C@H](CSc2ccc(OC)cc2)Cc2ccccc2)CC1	7	?	2%	1	-1%	18µM*
COc1ccc(C(C(=O)Nc2ccc3c(c2)OCCO3)n2c(=O)c(-c3ccco3)nc3ccccc32)cc1 (centres undefined)	24	12µM*	.	.	.	21µM*
O=C(O)CN1C(=O)c2ccc(Oc3ccc4c(c3)C(=O)N(CC(=O)O)C4=O)cc2C1=O	17	8%	.	-9	14%	2%
O=[N+]([O-])c1cccc2c3c([nH]c12)CCCC3	13	2%	.	4	5%	-25%
O=C(N1CCCCC1)C12CC3CC(C1)CC(C(=O)N1CCCCC1)(C3)C2	3	?	5%	6	1%	23µM*

From PubChem
